# Test results as given in PubChem BioAssay (NCATS).
# “And” between values parts separate entries of the source, which are not always exact repeats. Identical values can stand only once. Records with an inconclusive call do not appear. The source made the active and inactive calls. Calls come from the whole dose curve; as a rule, active = well fitted inhibition curve with a large enough effect; inconclusive = small, poorly fitted or top-dose-only effect; inactive = flat fitted curve, though single readings scatter.
# System: KB-3-1
# Assay: Cytotoxic Profiling of Annotated Libraries Using Quantitative High-Throughput Screening (AID 1296008); note: nearly all actives have a fitted effect of over 60% in size
# Conditions: Five cell lines viability, CellTiter-Glo ATP luminescence, 48-72 h; max response: active compounds read low
# Procedure, shortened: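 Cytotoxicity was measured as CellTiter-Glo ATP luminescence, read after 10 min at room temperature. Compound treatment of the cells lasted 48 or 72 hr at 37 degrees Celsius in a qHTS format.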
# % is set by controls: 0 for no effect and ±100 for the full control effect; potency is the fitted concentration of half-maximal effect.
SMILES,max response,Potency
ClC1=C(Cl)[C@]2(Cl)[C@@H]3[C@H]4C[C@H]([C@@H]5O[C@H]45)[C@@H]3[C@@]1(Cl)C2(Cl)Cl,-3.16% (inactive),–
CC(=O)OO,2.94% (inactive),–
CCC1(c2ccccc2)C(=O)NC(=O)NC1=O,3.43% (inactive),–
N#CN,-5.54% (inactive),–
C[C@]12C[C@H]3S[C@H]3C[C@@H]1CC[C@@H]1[C@@H]2CC[C@]2(C)[C@@H](O)CC[C@@H]12,5.47% (inactive),–
CCC1(C)CC(=O)NC(=O)C1,4.64% (inactive),–
c1cc2c(c(NC3=NCCN3)c1)CCCC2,-8.19% (inactive),–
OC(c1ccccc1)(c1ccccc1)C1CN2CCC1CC2 (stereo not given),-22.3% (inactive),–
F/C(COc1ccc2c(c1)[nH]c1ccccc12)=C1/CN2CCC1CC2,-8.12% (inactive),–
NCC(O)c1cccc(O)c1 (stereo not given),1.34% (inactive),–
CNc1ccc(C(=O)CC(O)CCC(C)C2OC(=O)CC(O)CC(=O)CC(O)CC(O)CC(O)CC(O)CC3(O)CC(O)C(C(=O)OC)C(CC(O[C@@H]4O[C@H](C)[C@@H](O)[C@H](N)[C@@H]4O)/C=C/C=C/C=C/C=C/C=C/C=C/C=C/C2C)O3)cc1 (stereo not given in full),-0.469% (inactive),–
CN1[C@H]2CC[C@@H]1[C@@H](C(=O)O)[C@@H](OC(=O)c1ccccc1)C2,17.1% (inactive) and -20.4% (inactive),–
CNC(=O)OCC[N+](C)(C)C,5.31% (inactive),–
CCC(N)Cc1c[nH]c2ccccc12 (stereo not given),3.31% (inactive) and -1.82% (inactive),–
CCNC1(c2cccs2)CCCCC1=O (stereo not given),-6.94% (inactive),–
C=CCC1(C(C)CCC)C(=O)N=C(S)NC1=O (stereo not given),-6.22% (inactive),–
CC[C@H]1[C@@H]2C[C@H]3[C@@H]4N(C)c5ccccc5[C@]45C[C@@H](C2[C@H]5O)N3[C@@H]1O (stereo not given in full),-5.46% (inactive),–
CC(=O)O[C@H]1C[C@H](O[C@H]2[C@@H](O)C[C@H](O[C@H]3[C@@H](O)C[C@H](O[C@H]4CC[C@@]5(C)[C@H](CC[C@@H]6[C@@H]5C[C@@H](O)[C@]5(C)[C@@H](C7=CC(=O)OC7)CC[C@]65O)C4)O[C@@H]3C)O[C@@H]2C)O[C@H](C)[C@H]1O[C@@H]1O[C@H](CO)[C@@H](O)[C@H](O)[C@H]1O,–,164 nM (active)

SMILES,max response,Potency
C[N+]1([O-])[C@@H]2CC(OC(=O)[C@H](CO)c3ccccc3)C[C@H]1[C@@H]1O[C@@H]12 (stereo not given in full),-17% (inactive) and 5.47% (inactive),–
CCN(CC)C(=O)N[C@H]1C[C@@H]2c3cccc4[nH]cc(c34)C[C@H]2N(C)C1,-7.12% (inactive),–
CC(C)(C)c1cc(O)ccc1O,3.78% (inactive) and 3.98% (inactive),–
COCC(C)N(C(=O)CCl)c1c(C)csc1C (stereo not given),-0.17% (inactive),–
CCCCCl,-7.35% (inactive),–
CC(=O)OCC(=O)[C@H]1CC[C@H]2[C@@H]3CC[C@H]4C[C@H](O)CC[C@]4(C)[C@H]3C(=O)C[C@]12C,2.82% (inactive),–
CC(=O)OC1CN2CCC1CC2 (stereo not given),4.86% (inactive),–
C[C@@H](Cc1ccccc1)N(C)C,9.66% (inactive),–
COc1ccc2c3c1O[C@H]1C(=O)CC[C@H]4[C@@H](C2)N(C)CC[C@]314,8.34% (inactive),–
C[C@@H]([C@H](O)c1ccccc1)N(C)C,3.96% (inactive),–
CCNCC(O)c1cccc(O)c1 (stereo not given),6.6% (inactive),–
CCC1(c2ccccc2)C(=O)NC(=O)N(C)C1=O (stereo not given),-7.5% (inactive),–
O=[N+]([O-])c1cc(I)c(O)c(I)c1,-0.558% (inactive),–
N#CC(C#N)=Cc1cc(O)c(O)c(O)c1,-23.8% (inactive),–
CN1CCCC(=C(c2cccs2)c2cccs2)C1,-14.6% (inactive),–
O=c1c2ccccc2[se]n1-c1ccccc1,-5.46% (inactive),–
CN1c2ccccc2C(NCCCCCCC(=O)O)c2ccc(Cl)cc2S1(=O)=O (stereo not given),-15.2% (inactive),–
